Measurements as given in PubChem BioAssay AID1159580 (chemical genetic matrix, 2015).
“And” between values parts separate entries of the source, which are not always exact repeats. Equal values may be shown once. Among all 5,500 compounds or so, about 2,000 (36%) were called active. Roughly 18% stayed inconclusive and do not appear here. No stated cut-off is given here; in the data, active means normalized growth mostly below about 0.91 (no sharp cut-off); inconclusive means no clear call, values can overlap the other calls; inactive means mostly above about 0.92. The list shows a part of the results.

Assay: chemical genetic growth profiling, strain panel (AID 1159580);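 further: tested at 20 µM; growth read once vehicle control cultures reached saturation at 30 °C; 1 = growth at the plate median or of vehicle wells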
Conditions: growth OD

Measured: normalized growth

C1CCc2nnnn2CC1
inactive: S. cerevisiae deletion strains, locus YJR075W, strain HOC1, stronger effect = lower value 1.03 and 1.01 | S. cerevisiae deletion strains, locus YKL009W, strain mrt4, stronger effect = lower value 1.03 | S. cerevisiae deletion strains, locus YKL068W, stronger effect = lower value 1.02 | S. cerevisiae deletion strains, locus YKL085W, strain MDH1 (second series), stronger effect = lower value 1 | S. cerevisiae deletion strains, locus YKL085W, strain MDH1, stronger effect = lower value 1 | S. cerevisiae deletion strains, locus YKL160W, strain elf1, stronger effect = lower value 1.01 | S. cerevisiae deletion strains, locus YKL190W, strain CNB1, stronger effect = lower value 1 | S. cerevisiae deletion strains, locus YKR001C, strain vps1, stronger effect = lower value 1.02 | S. cerevisiae deletion strains, locus YKR026C, strain gcn3, stronger effect = lower value 1.01 | S. cerevisiae deletion strains, locus YKR091W, strain srl3, stronger effect = lower value 1 | S. cerevisiae deletion strains, locus YLL001W, strain dnm1, stronger effect = lower value 1 | S. cerevisiae deletion strains, locus YLL026W, stronger effect = lower value 1 | S. cerevisiae deletion strains, locus YLL041C, strain sdh2, stronger effect = lower value 1 | S. cerevisiae deletion strains, locus YLR027C, strain aat2, stronger effect = lower value 1 | S. cerevisiae deletion strains, locus YLR039C, strain RIC1, stronger effect = lower value 1.03 | S. cerevisiae deletion strains, locus YLR058C, strain SHM2, stronger effect = lower value 1.02 | S. cerevisiae deletion strains, locus YLR102C, strain apc9, stronger effect = lower value 1 | S. cerevisiae deletion strains, locus YLR113W, strain HOG1, stronger effect = lower value 0.985 | S. cerevisiae deletion strains, locus YLR221C, strain rsa3, stronger effect = lower value 1.01 | S. cerevisiae deletion strains, locus YLR258W, strain gsy2, stronger effect = lower value 1.01 | S. cerevisiae deletion strains, locus YLR262C, strain YPT6 (second series), stronger effect = lower value 1.02 | S. cerevisiae deletion strains, locus YLR262C, strain YPT6, stronger effect = lower value 1.04 | S. cerevisiae deletion strains, locus YLR268W, strain sec22, stronger effect = lower value 1.05 | S. cerevisiae deletion strains, locus YLR320W, strain mms22, stronger effect = lower value 1.01 | S. cerevisiae deletion strains, locus YLR330W, strain CHS5, stronger effect = lower value 1 | S. cerevisiae deletion strains, locus YLR342W, strain FKS1 (second series), stronger effect = lower value 1.01 | S. cerevisiae deletion strains, locus YLR342W, strain FKS1, stronger effect = lower value 1.01 | S. cerevisiae deletion strains, locus YLR357W, strain rsc2, stronger effect = lower value 0.983 | S. cerevisiae deletion strains, locus YLR370C, strain arc18, stronger effect = lower value 1.01 | S. cerevisiae deletion strains, locus YLR371W, strain rom2, stronger effect = lower value 1.02 | S. cerevisiae deletion strains, locus YLR384C, strain iki3, stronger effect = lower value 0.999 | S. cerevisiae deletion strains, locus YLR418C, strain cdc73, stronger effect = lower value 1.02 | S. cerevisiae deletion strains, locus YML016C, strain PPZ1, stronger effect = lower value 1.01 | S. cerevisiae deletion strains, locus YML032C, strain rad52, stronger effect = lower value 1.03 | S. cerevisiae deletion strains, locus YML120C, strain ndi1, stronger effect = lower value 0.998 | S. cerevisiae deletion strains, locus YML124C, strain tub3, stronger effect = lower value 1.01 | S. cerevisiae deletion strains, locus YMR058W, strain fet3, stronger effect = lower value 1.01 | S. cerevisiae deletion strains, locus YMR078C, strain ctf18, stronger effect = lower value 1.02 | S. cerevisiae deletion strains, locus YMR125W, strain sto1, stronger effect = lower value 1.01 | S. cerevisiae deletion strains, locus YMR129W, stronger effect = lower value 1.01 | S. cerevisiae deletion strains, locus YMR205C, strain PFK2, stronger effect = lower value 1.03 | S. cerevisiae deletion strains, locus YMR223W, strain ubp8, stronger effect = lower value 0.987 | S. cerevisiae deletion strains, locus YMR231W, strain pep5, stronger effect = lower value 1 | S. cerevisiae deletion strains, locus YMR263W, strain SAP30, stronger effect = lower value 1.03 | S. cerevisiae deletion strains, locus YMR307W, strain GAS1, stronger effect = lower value 1.01 | S. cerevisiae deletion strains, locus YNL067W, strain RPL9B, stronger effect = lower value 1.03 | S. cerevisiae deletion strains, locus YNL071W, strain lat1, stronger effect = lower value 0.999 | S. cerevisiae deletion strains, locus YNL128W, strain TEP1, stronger effect = lower value 1.02 | S. cerevisiae deletion strains, locus YNL153C, strain GIM3, stronger effect = lower value 1.02 and 1.14 | S. cerevisiae deletion strains, locus YNL175C, strain NOP13, stronger effect = lower value 1.01 | S. cerevisiae deletion strains, locus YNL183C, strain NPR1, stronger effect = lower value 0.918 | S. cerevisiae deletion strains, locus YNL197C, strain WHI3, stronger effect = lower value 1.01 | S. cerevisiae deletion strains, locus YNL209W, strain ssb2, stronger effect = lower value 1.01 | S. cerevisiae deletion strains, locus YNL224C, strain SQS1, stronger effect = lower value 1.02 | S. cerevisiae deletion strains, locus YNL233W, strain BNI4, stronger effect = lower value 0.982 | S. cerevisiae deletion strains, locus YNL248C, strain rpa49, stronger effect = lower value 0.994 | S. cerevisiae deletion strains, locus YNL250W, strain rad50, stronger effect = lower value 1 | S. cerevisiae deletion strains, locus YNL271C, strain bni1, stronger effect = lower value 1.02 | S. cerevisiae deletion strains, locus YNL298W, strain CLA4, stronger effect = lower value 1.01 | S. cerevisiae deletion strains, locus YNL307C, strain MCK1, stronger effect = lower value 1.01 | S. cerevisiae deletion strains, locus YNL322C, strain KRE1 (second series), stronger effect = lower value 1.01 | S. cerevisiae deletion strains, locus YNL322C, strain KRE1, stronger effect = lower value 1.01 and 1 | S. cerevisiae deletion strains, locus YNR049C, strain mso1, stronger effect = lower value 1.01 | S. cerevisiae deletion strains, locus YNR052C, strain pop2, stronger effect = lower value 1 | S. cerevisiae deletion strains, locus YOL006C, strain TOP1, stronger effect = lower value 1.08 | S. cerevisiae deletion strains, locus YOL012C, strain htz1 0.99 | S. cerevisiae deletion strains, locus YOL147C, strain pex11, stronger effect = lower value 1.01 | S. cerevisiae deletion strains, locus YOR001W, strain rrp6, stronger effect = lower value 1 | S. cerevisiae deletion strains, locus YOR061W, strain CKA2, stronger effect = lower value 1.01 | S. cerevisiae deletion strains, locus YOR069W, strain VPS5, stronger effect = lower value 1.02 | S. cerevisiae deletion strains, locus YOR070C, strain gyp1, stronger effect = lower value 0.999 | S. cerevisiae deletion strains, locus YOR080W, strain dia2, stronger effect = lower value 1 | S. cerevisiae deletion strains, locus YOR083W, strain WHI5 (second series), stronger effect = lower value 1.02 | S. cerevisiae deletion strains, locus YOR083W, strain WHI5, stronger effect = lower value 1.02 | S. cerevisiae deletion strains, locus YOR106W, strain vam3, stronger effect = lower value 1.01 | S. cerevisiae deletion strains, locus YOR136W, strain idh2, stronger effect = lower value 0.992 | S. cerevisiae deletion strains, locus YOR144C, strain elg1, stronger effect = lower value 1.01 | S. cerevisiae deletion strains, locus YOR184W, strain ser1, stronger effect = lower value 1.03 | S. cerevisiae deletion strains, locus YOR231W, strain MKK1, stronger effect = lower value 0.982 | S. cerevisiae deletion strains, locus YOR265W, strain rbl2, stronger effect = lower value 1.02 | S. cerevisiae deletion strains, locus YOR270C, strain vph1, stronger effect = lower value 1.04 | S. cerevisiae deletion strains, locus YOR290C, strain snf2, stronger effect = lower value 1.01 | S. cerevisiae deletion strains, locus YOR316C, strain cot1, stronger effect = lower value 1.01 | S. cerevisiae deletion strains, locus YPL051W, strain arl3, stronger effect = lower value 1.01 | S. cerevisiae deletion strains, locus YPL055C, strain LGE1, stronger effect = lower value 0.977 | S. cerevisiae deletion strains, locus YPL078C, strain atp4, stronger effect = lower value 1.01 | S. cerevisiae deletion strains, locus YPL106C, strain sse1, stronger effect = lower value 1 | S. cerevisiae deletion strains, locus YPL240C, strain hsp82, stronger effect = lower value 1.02 | S. cerevisiae deletion strains, locus YPL241C, strain CIN2, stronger effect = lower value 1 | S. cerevisiae deletion strains, locus YPL256C, strain CLN2, stronger effect = lower value 0.976 | S. cerevisiae deletion strains, locus YPR119W, strain clb2, stronger effect = lower value 1 | S. cerevisiae deletion strains, locus YPR141C, strain kar3, stronger effect = lower value 1 | S. cerevisiae deletion strains, locus YPR163C, strain tif3, stronger effect = lower value 1.02 | S. cerevisiae deletion strains, locus YPR167C, strain met16, stronger effect = lower value 1.01 | S. cerevisiae deletion strains, strain wtn01, stronger effect = lower value 1.02 | S. cerevisiae strains, strain wild type, stronger effect = lower value 1.01
